Measurements reported in PubChem BioAssay AID504339 (National Center for Advancing Translational Sciences (NCATS), 2011).
Screen size: about 390,000 compounds; about 17,000 (4.4%) were called active. Roughly 8% stayed inconclusive and do not appear here. Calls follow the shape of the dose curve; as a rule, active = well fitted inhibition curve with a large enough effect; inconclusive = small, poorly fitted or top-dose-only effect; inactive = no such curve, though single readings can be large or run the other way. The sample as a whole holds a higher share of actives than the screen did.

These compounds were tested against Lysine-specific demethylase 4A (Homo sapiens) (UniProt O75164) (assay: qHTS Assay for Inhibitors of JMJD2A-Tudor Domain). Conditions: AlphaScreen JMJD2A-Tudor / H3K4me3 peptide binding; series mostly up to 114 µM; activity change, negative = inhibition: at the top concentration.
Chain of Lysine-specific demethylase 4A (Homo sapiens) (O75164 whole entry, looked up, the tested form may be a part): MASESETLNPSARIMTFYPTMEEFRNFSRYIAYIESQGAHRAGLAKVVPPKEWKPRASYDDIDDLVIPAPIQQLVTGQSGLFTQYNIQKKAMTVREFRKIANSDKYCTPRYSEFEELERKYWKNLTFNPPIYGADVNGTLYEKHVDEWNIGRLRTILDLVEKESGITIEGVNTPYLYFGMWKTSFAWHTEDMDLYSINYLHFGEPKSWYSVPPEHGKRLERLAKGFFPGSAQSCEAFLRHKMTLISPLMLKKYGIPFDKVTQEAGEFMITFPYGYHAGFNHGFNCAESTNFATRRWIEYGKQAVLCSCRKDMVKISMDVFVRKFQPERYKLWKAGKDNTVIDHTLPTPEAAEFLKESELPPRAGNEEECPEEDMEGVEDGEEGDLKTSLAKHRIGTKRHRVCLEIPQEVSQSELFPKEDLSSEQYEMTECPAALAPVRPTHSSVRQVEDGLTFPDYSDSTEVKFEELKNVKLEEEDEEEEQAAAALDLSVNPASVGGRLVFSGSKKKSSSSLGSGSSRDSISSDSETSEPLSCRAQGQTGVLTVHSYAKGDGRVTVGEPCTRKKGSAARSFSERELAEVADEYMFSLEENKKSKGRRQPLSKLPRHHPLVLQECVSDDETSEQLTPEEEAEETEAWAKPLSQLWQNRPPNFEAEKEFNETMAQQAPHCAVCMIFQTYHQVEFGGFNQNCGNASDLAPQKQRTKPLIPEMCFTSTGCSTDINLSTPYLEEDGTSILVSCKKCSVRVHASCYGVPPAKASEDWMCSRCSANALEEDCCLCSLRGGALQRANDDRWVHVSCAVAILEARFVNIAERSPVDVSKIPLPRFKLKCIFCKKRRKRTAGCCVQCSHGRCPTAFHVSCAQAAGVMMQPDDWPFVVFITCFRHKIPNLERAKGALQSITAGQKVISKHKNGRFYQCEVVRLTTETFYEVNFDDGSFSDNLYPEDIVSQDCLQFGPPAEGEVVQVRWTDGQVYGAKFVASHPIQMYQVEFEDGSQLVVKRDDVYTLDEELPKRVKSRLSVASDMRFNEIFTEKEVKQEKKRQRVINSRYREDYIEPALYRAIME
% is scaled to controls: 0 for no effect and ±100 for the full control effect; potency is read from the fitted curve at half-maximal effect.
Also: nearly all actives have a fitted effect of over 50% in size.

SMILES | activity change, negative = inhibition | Potency
Cn1c(=O)[nH]c(=O)c2c1nc(N1CCN(CCO)CC1)n2CCSc1nc2ccccc2s1 | -14.6% (inactive) | 
O=S(=O)(Nc1ccc2nc(-c3cccc(Cl)c3)oc2c1)c1ccccc1 | -16.6% (inactive) | 
CC1Cc2cc(/C(O)=C3\C(=O)C(=O)N(CCN4CCOCC4)C3c3ccccc3F)ccc2O1 (centres undefined) |  | 39.8 µM (active)
Cn1c(-c2sc3cc(C(F)(F)F)cnc3c2-c2ccccc2)n[nH]c1=S | -31.9% (inactive) | 
CCN(CC)S(=O)(=O)c1cccc(-c2n[nH]c(=S)n2/N=C/c2ccc(C(=O)OC)cc2)c1 |  | 10 µM (active)
Cc1ccc(-c2cc(C(=O)NC3CCN(Cc4ccccc4)CC3)c3ccccc3n2)cc1 | -14.5% (inactive) | 
Cc1ccc(NCc2n[nH]c(=S)n2-c2ccccc2)cc1Cl | -18.5% (inactive) | 
Cc1nn(CC(=O)N2CCN(c3cccc(C(F)(F)F)c3)CC2)c(=O)c2cc3sccc3n12 | -5.45% (inactive) | 
COc1cc(C(=O)N(Cc2ccc(N(C)C)cc2)C2CCS(=O)(=O)C2)cc(OC)c1OC (centres undefined) | -6.11% [at 11.4 µM] (inactive) | 
CCOc1ccc(-c2n[nH]c(=S)n2/N=C/c2cc3c(cc2[N+](=O)[O-])OCO3)cc1 |  | 17.8 µM (active)
COc1ccc(NC(=O)COCc2cc(-c3ccco3)on2)cc1 | 0.321% (inactive) | 
Cc1ccc(-n2c(C)cc(C(=O)CSc3nnc4ccccn34)c2C)cc1 | -20.1% (inactive) | 
CCOC(=O)C1=C(CN2CCc3ccccc32)NC(=O)NC1c1cc(C)ccc1C (centres undefined) | -27.7% (inactive) | 
CCOc1ccccc1NC(=O)C1=C(C)Nc2ncnn2C1c1ccc(NC(C)=O)cc1 (centres undefined) | -9.27% (inactive) | 
CN(C)S(=O)(=O)N1CCN(c2ccc([N+](=O)[O-])cc2)CC1 | -14.7% (inactive) | 
CCOC(=O)c1cc(OC(=O)c2ccccc2Cl)n(-c2ccccc2)n1 | -17.1% (inactive) | 
COc1cccc(OC)c1C(=O)Nc1nnc(C(C)C)s1 | -3.66% (inactive) | 
CC(NC(=O)c1ccco1)C(=O)Nc1nc(-c2ccccn2)cs1 (centres undefined) |  | 44.7 µM (active)
COc1ccc(NC(=O)CCc2nnc3n(CC(C)C)c(=O)c4ccccc4n23)cc1OC | -24.4% (inactive) | 
O=C(Nc1ccccc1Cl)N1CCC(CN2CCCC2)CC1 |  | inactive
O=C(C1CCC1)N1CCN(c2ccccc2)CC1 | 3.47% (inactive) | 
CCOC(=O)c1ccc(NC(=O)C2CC(=O)N(c3ccc(C(C)C)cc3)C2)cc1 (centres undefined) | -15.4% (inactive) | 
O=C(O)C1CC=CC2CCN(C3CCCCC3)C(=O)C21 (centres undefined) | -6.21% (inactive) | 
CCc1ccc(S(=O)(=O)c2nnn3c2nc(NCc2ccccc2OC)c2cc(Cl)ccc23)cc1 | 2.18% (inactive) | 
CCc1ccccc1NC(=O)c1cnn(-c2ccc(F)cc2)c1C1CCNCC1 | 5.18% (inactive) | 

SMILES | activity change, negative = inhibition | Potency
Cc1coc2c(O)cc3c(c12)OC1(N2CCCCC2)C(=O)NCCCC31 (centres undefined) |  | 20 µM (active)
Cc1nn(C(=O)c2c(F)cccc2F)c(C)c1S(=O)(=O)N1CCOCC1 | -6.39% (inactive) | 
C[n+]1ccc(/C=C/c2c[nH]c3ccccc23)cc1 | -0.69% (inactive) | 
O=C(O)c1cccc(N=NN2CCCCCC2)c1 | -9.09% (inactive) | 
O=C(O)C1OC(C(=O)O)C2C1C(F)(F)C2(F)F (centres undefined) |  | 28.2 µM (active)
COc1cccc(CNC(=O)c2ccc3c(c2)N(Cc2ccc(C(F)(F)F)cc2)C(=O)c2ccccc2S3)c1OC | -9.82% (inactive) | 
CC(C)OP(=O)(OC(C)C)C(Nc1ccccc1)c1cccc([N+](=O)[O-])c1 (centres undefined) | -30.1% (inactive) | 
COc1cc2c(cc1OC)C(c1ccccc1Br)NC(=O)C2 (centres undefined) | -15.7% (inactive) | 
Cc1cc(C)nc(Nc2n[nH]c(-c3ccccc3N)n2)n1 |  | 2.24 µM (active)
CC(C)(C)c1ccc(C(=O)Nc2ccc3c(c2)CCCN3C(=O)c2cccs2)cc1 | -23.5% (inactive) | 
Cc1oc(-c2ccccc2Cl)[n+]([O-])c1C | -11.7% (inactive) | 
c1ccc(Cn2nnc3c(N4CCCCC4)ncnc32)cc1 | 16.3% (inactive) | 
Cc1cccc(OCC(=O)NCC(=O)N/N=C/c2ccc(N(C)C)cc2)c1 | -14% (inactive) | 
O=C(CN1C(=O)C2C3C=CC(C3)C2C1=O)Nc1nc(-c2ccccn2)cs1 (centres undefined) |  | 50.1 µM (active)
COc1c(Cl)cc(C(=O)N(Cc2ccccc2F)C2CCS(=O)(=O)C2)cc1Cl (centres undefined) | -16% (inactive) | 
COc1ccc(-c2nc(SCC(=O)N3CCOCC3)n[nH]2)cc1 | -4.35% (inactive) | 
Cc1cc(=O)oc2cc(OCC(=O)N3CCN(c4ccc(F)cc4)CC3)c(Cl)cc12 | -18.3% (inactive) | 
Cc1nn(CC(=O)Nc2ccc3c(c2)OCO3)c(C)c1[N+](=O)[O-] | -12.4% (inactive) | 
CNc1nc(=O)n(C2CCCO2)cc1C (centres undefined) | -6.25% (inactive) | 
Cc1cccnc1NC(=O)CSc1nnc(COc2ccc(C(C)C)cc2)n1C | -4.17% (inactive) | 
O=C(NCCNc1ccccc1[N+](=O)[O-])c1ccccc1F | -9.86% (inactive) | 
Cc1ccc(C)c(S(=O)(=O)N2CC(=O)Nc3ccccc32)c1 |  | 79.4 µM (active)
COc1ccc(OCC(=O)Nc2ccc(N3CCC(C)CC3)cc2)cc1 | -14.1% (inactive) | 
COc1cccc(C(=O)Nc2ccc(-c3cc(C(F)(F)F)nn3-c3ccccc3)cc2)c1 | 0% (inactive) | 
